Screening results: PubChem BioAssay, National Center for Advancing Translational Sciences (NCATS)
Hits are enriched below; roughly 11% of the tested compounds scored in any of these assays.
Sm TGR block: blocks Schistosoma mansoni thioredoxin glutathione reductase; Q962Y6; purified TGR, DTNB reduction, TNB absorbance 405 nm; Potency, µM (series often up to 114 µM), hits mostly inhibitors; 360,000 compounds, 3% hits; AID 485364; also: nearly all actives have a fitted effect of over 60% in size
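TGR 20 nM + NADPH 100 uM (dispensed conc.), cpd preinc 15 min RT; start with NADPH (500 uM addition) then DTNB (15 mM addition). Kinetic TNB absorbance, 405 nm filter. Four-parameter Hill fit across titration.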
Pf growth 48h: P. falciparum growth inhibition at 48 hours (one generation). 310,000 compounds, 5.9% hits. AID 504832. Potency, µM (series often up to 28.7 µM), usual class: inhibitors. P. falciparum luciferase growth in erythrocytes, 48 h
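A one-generation exposure of luciferase-tagged malaria parasites in RPMI 1640/Albumax erythrocyte culture, 37 C and 5% CO2. Inhibition is inferred from decreased luminescence after adding detection reagent.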
AMA1-RON2 inh: AMA1-RON2 (P. falciparum) interaction inhibition; 360,000 compounds, 0.2% hits; Potency, µM (titrated, usually from 58.2 µM), usual class: inhibitors; AlphaScreen AMA1-biotinylated RON2 peptide binding; also: nearly all actives have a fitted effect of over 45% in size
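AMA1 (3D7) with his tag at 25 nM final met compounds first, then biotinylated RON2 peptide at 25 nM; detection used donor plus acceptor beads, 10 µg/mL apiece, read by AlphaScreen after 30 min at room temperature.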
NS1 inh: blocks influenza NS1 protein function | Potency, µM (doses to about 46.1 µM) | 270,000 compounds, 0.4% hits; calls by dose curve; also: actives are rising curves; nearly all actives have a fitted effect of over 50% in size
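S. cerevisiae expressing influenza A NS1, grown in glucose, washed, then diluted 1:100 into pH 6.0 -URA galactose medium with 23 nl compound. Growth recovery read as OD600; NS1-free strain serves as control.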
Pf growth 96h: inhibits malaria parasite growth, 96 h | Potency, µM (doses to about 28.7 µM), hits mostly inhibitors | AID 504834 | 320,000 compounds, 6.9% hits | P. falciparum luciferase reporter growth, 96 h
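Two-generation exposure (96 h) targets delayed-death phenotype. Reporter parasites carrying integrated firefly luciferase, in red cells at 2% hematocrit and 0.05% parasitemia final, kept at 37 C, 5% CO2; luminescence loss indicates inhibition.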
Each line names hits and unclear results; the compound was inactive in the other large screens. Unless noted, calls follow the shape of the dose curve; as a rule, active = well fitted curve in the direction sought with a large enough effect; inconclusive = small, poorly fitted or top-dose-only effect, or another doubt; inactive = no such curve, though single readings can be large; an effect the other way counts as inactive or inconclusive.

COC(=O)/C(=C\c1ccc(O)cc1)c1nc2ccccc2[nH]1	none (no result: NS1 inh)
COc1ccc(NC(=O)CSc2ccc(-c3cccs3)nn2)cc1	none (no result: Pf growth 48h, AMA1-RON2 inh, NS1 inh, Pf growth 96h)
COC(=O)CN1C(=O)[C@H]2[C@@H](c3ccc(C)o3)N3C(=O)CN(Cc4ccccc4)C(=O)[C@@]3(C)[C@H]2C1=O	Sm TGR block 22µM
CN1CCc2c(n(CC(O)CNCc3ccccc3)c3ccccc23)C1=O (centres undefined)	none
CCN(CC)[C@@H](C)CN1c2ccccc2Sc2ccccc21	Pf growth 96h 6.42µM (no result: Sm TGR block, AMA1-RON2 inh, NS1 inh)
CCOc1ccc(C2CC(c3ccccc3C)n3nc(N)nc3N2)cc1 (centres undefined)	NS1 inh inconclusive, Pf growth 96h inconclusive
Cc1nc(NC(=O)c2ccccc2)sc1-c1csc(Nc2ccc(Cl)cc2Cl)n1	Pf growth 48h 10µM, Pf growth 96h 3.3µM (no result: AMA1-RON2 inh)
COc1cc(/C=C2/C(C)=C(C#N)c3nc(N)c(C#N)c(C)c32)ccc1OCC(=O)O	none (no result: Sm TGR block)
COCCN(CC(=O)Nc1ccccc1C(F)(F)F)C(=O)/C=C/c1cc(Cl)c2c(c1)OCO2	Pf growth 48h inconclusive, Pf growth 96h inconclusive (no result: NS1 inh)
COC(=O)c1cccc(NC(=O)c2cc3ccccc3o2)c1	Pf growth 48h 9.3µM
CCCCn1c(N)c(N(CC(C)C)C(=O)c2oc3ccc(Br)cc3c2C)c(=O)[nH]c1=O	Pf growth 48h inconclusive (no result: NS1 inh)
Oc1ccccc1/C=N/Nc1ncc(Br)cn1	Pf growth 48h 2.1µM
O=C(CSc1nc2c(c(=O)n1-c1ccc(F)cc1)SCC2)NCc1ccco1	Sm TGR block 40µM, Pf growth 48h inconclusive
CC(O)(CS(=O)(=O)Cc1ccccc1)c1ccc(Cl)cc1 (centres undefined)	Pf growth 96h inconclusive
CCCNC(=O)CS(=O)(=O)Cc1nc(-c2cccc(OC)c2)oc1C	Sm TGR block 22µM
CCOc1cc(CNCCc2ccccc2F)ccc1OC	Pf growth 96h inconclusive
COc1cc2c(cc1OC)C(c1ccccc1)N(C(=O)CCl)CC2 (centres undefined)	Sm TGR block 4µM, Pf growth 48h inconclusive, Pf growth 96h inconclusive
COc1ccc(-n2c(Cc3cc(=O)[nH]c(=O)[nH]3)nnc2SCC(=O)NC2CCCC2)cc1	none (no result: Pf growth 48h)
CCOC(=O)c1[nH]c(COC(=O)CCCOc2ccccc2)c(C(=O)OCC)c1C	Pf growth 48h 13µM, Pf growth 96h inconclusive
COC(=O)C1=C(C)NC2=C(C(=O)CC(C)(C)C2)C1c1ccccn1 (centres undefined)	Pf growth 96h 9.3µM
O=C(CC1C(=O)NCCN1Cc1ccccc1C(F)(F)F)NC1CCC1 (centres undefined)	Sm TGR block 40µM, Pf growth 48h inconclusive
CC1CN=C(c2ccccc2)O1 (centres undefined)	none (no result: Sm TGR block, Pf growth 48h, NS1 inh, Pf growth 96h)
CCCN(C(=O)c1ccc(N2CCCC2=O)cc1)C1CCS(=O)(=O)C1 (centres undefined)	Pf growth 48h inconclusive, Pf growth 96h inconclusive (no result: NS1 inh)
Cc1ccc(Cn2cc(C(=O)c3ccc4c(c3)OCO4)c(=O)c3cc(C)ccc32)cc1	none (no result: Pf growth 48h, AMA1-RON2 inh, NS1 inh, Pf growth 96h)
Cc1cccc(CN2CCc3c([nH]c4ccccc34)C2CC(C)C)n1 (centres undefined)	Pf growth 48h 9.3µM, Pf growth 96h 10µM
Cc1cc(C)n(CC(=O)N2c3ccccc3Sc3ccc(C(F)(F)F)cc32)n1	Pf growth 48h 10.4µM, Pf growth 96h inconclusive
CCCCC(=O)N1CCN(c2nc3ccc(OCC)cc3s2)CC1	Pf growth 48h inconclusive, Pf growth 96h 11.7µM
O=Nc1ccc(NO)c2ccccc12	none (no result: Sm TGR block, Pf growth 48h, NS1 inh, Pf growth 96h)
O=C(Nc1nnc(SCCC2OCCO2)s1)C1CC(=O)N(c2ccc(F)cc2)C1 (centres undefined)	Pf growth 48h inconclusive, Pf growth 96h 10µM
CCC(C)C1NC(=O)C(Cc2ccc(O)cc2)NC(=O)C(N)CSSCC(C(=O)N2CCCC2C(=O)NC(CC(C)C)C(=O)NCC(N)=O)NC(=O)C(CC(N)=O)NC(=O)C(CCC(N)=O)NC1=O (centres undefined)	Pf growth 96h inconclusive (no result: Sm TGR block, AMA1-RON2 inh, NS1 inh)
COc1ccccc1OCC(=O)N(Cc1nc(-c2ccccc2)no1)C(C)C	none
COc1ccc(-c2nc(CSCC(=O)NCc3ccc4c(c3)OCO4)c(C)o2)cc1	Pf growth 96h 5.86µM (no result: Pf growth 48h)
Cc1cc(NC(=O)C2CCCC2)nc2c1c(=O)oc1ccccc12	none
COc1cccc(C2c3[nH]c4ccccc4c3C[C@H]3C(=O)N(C4CC4)CC(=O)N23)c1 (some centres undefined)	Pf growth 48h 3.3µM, Pf growth 96h 1.9µM
O=C(Nc1cccc(-c2cn3cccnc3n2)c1)c1ccco1	Pf growth 96h inconclusive
COc1cc(/C=C2\CC/C(=C\c3cc(OC)c(O)c(OC)c3)C2=O)cc(OC)c1O	Sm TGR block 28µM, Pf growth 48h inconclusive, AMA1-RON2 inh inconclusive, Pf growth 96h 6.6µM
O=S(=O)(Nc1ncccn1)c1ccc(NC(=S)Nc2ccccc2Cl)cc1	none
Cc1cc(NC(=O)CSCC(=O)Nc2nc3c(C)cccc3s2)no1	Pf growth 96h inconclusive (no result: NS1 inh)
CCCS(=O)(=O)c1ccc(COC(=O)Cc2ccc([N+](=O)[O-])cc2)cc1	Pf growth 96h 2.94µM
CC(C)CC(=O)C(=O)O	none (no result: Sm TGR block, Pf growth 48h, NS1 inh, Pf growth 96h)
CCOC(=O)C1CCN(C(=O)c2ccc(OCC)c(OCC)c2)CC1	Pf growth 96h 15µM
CC(C)N(Cc1nc(-c2ccccc2)no1)C(=O)C(C)(C)C	none (no result: Pf growth 96h)
O=C(CCCN1CC=C(n2c(=O)[nH]c3ccccc32)CC1)c1ccc(F)cc1	Pf growth 48h 8.28µM, Pf growth 96h 3.29µM
Cc1cc(C)c(S(=O)(=O)NCC(c2ccco2)N2CCN(c3ccccc3)CC2)c(C)c1 (centres undefined)	none (no result: Pf growth 48h, AMA1-RON2 inh, NS1 inh, Pf growth 96h)
Nc1ccn(CC(=O)N[C@H](CO)Cc2c[nH]c3ccccc23)c(=O)n1	none (no result: NS1 inh)
Cc1csc(-c2cnn(-c3ccccc3)c2NC(=O)c2cccc(C(F)(F)F)c2)n1	Pf growth 96h 10µM (no result: Pf growth 48h)
COc1ccc(CCn2c(C3CCCCC3)nc3c(c(=O)c4ccccc4n3C)c2=O)cc1	Pf growth 48h inconclusive, Pf growth 96h inconclusive
COc1cc(OC)c(NC(=O)N2CCc3c(sc4c3CCCC4)C2c2ccccc2)cc1Cl (centres undefined)	none (no result: Pf growth 48h, AMA1-RON2 inh, NS1 inh, Pf growth 96h)
C=C(C)CNC(=S)N/N=C1\CCCCc2ccccc21	Pf growth 48h inconclusive, Pf growth 96h 15µM
O=[N+]([O-])c1cc(-c2ccc(/C=N\n3cnnc3)o2)cc([N+](=O)[O-])c1	Sm TGR block 40µM, Pf growth 48h 7.4µM, Pf growth 96h inconclusive
Cc1ccc(C(=O)SC2=NCCS2)cc1	Pf growth 96h 9.3µM
O=C1[C@@H]2Cc3c([nH]c4ccccc34)C(c3cccc(Br)c3)N2C(=O)CN1C1CCN(Cc2ccccc2)CC1 (some centres undefined)	Pf growth 48h 1.5µM, Pf growth 96h inconclusive
Cc1cc(O)cc(C)c1Cl	Pf growth 48h 15µM, Pf growth 96h 8.5µM (no result: Sm TGR block, NS1 inh)
C=CCN1C(=O)NC(=O)/C(=C/c2cc3c4c(c2)CCCN4CCC3)C1=O	Sm TGR block 8.91µM, NS1 inh inconclusive
CC1=C(C(=O)OCCNC(=O)c2ccccc2O)C(c2ccccc2[N+](=O)[O-])C(C(=O)OCC2CCCO2)=C(C)N1 (centres undefined)	Pf growth 48h inconclusive, AMA1-RON2 inh inconclusive, Pf growth 96h 5.2µM
O=C(NCC(c1cccs1)S(=O)(=O)c1ccccc1)c1ccc(C(F)(F)F)cc1 (centres undefined)	none (no result: Pf growth 48h, AMA1-RON2 inh, NS1 inh, Pf growth 96h)
